A selection follows.
aSyn 5UTR act – Activators via SNCA 5'UTR binding, MLPCN; AID 1814; activity score, % (tested at 7.5 µM), hits read low; alpha-synuclein 5'UTR reporter, activators screen; 300,000 compounds, 7.1% hits; in the data active = activity score below about -60%
A number is an active result; i = inactive.

SMILES	aSyn 5UTR act
CCNC(=O)COC(=O)c1[nH]c(C)c(C(=O)OC)c1C	-85
CCN(CC)c1ccc(NC(=O)c2ccc(Br)o2)cc1	-150.7
O=C(OCc1nc2ccccc2s1)c1cc2ccccc2oc1=O	-100
Cc1ccc(-c2nnc(SCC#CCOC(=O)c3ccco3)o2)cc1	-66.3
O=c1c2ccc(Cl)cc2nc(-c2cccc(C(F)(F)F)c2)n1O	i
COCCOC(=O)c1[nH]c2c(c1C)C(=O)CC(c1cccs1)C2 (stereo not drawn)	i
N/C(=N\OC(=O)c1ccc([N+](=O)[O-])cc1)c1cccnc1	-91.8
Cc1nc(-c2ccccc2)nn1-c1ccc([N+](=O)[O-])cc1	-87
Cc1cc(NO)nc(-c2ccc(Br)cc2)n1	-278
COc1ccc(NC2=Nc3ccccc3CC2)cc1	-137
CC(c1ccccc1)c1nnc(NC(=O)Nc2ccccc2F)s1 (stereo not drawn)	-95
Cc1cc(NCc2ccccn2)ccc1Br	-198.1
Cc1ccc2c(c1)COc1c3ccc(C(=O)N[C@@H](CO)C(C)C)cc3nn1-2	-143.5
COc1ccc(/C=N/Nc2nc(C(=O)O)cs2)cc1	-78
C(=N\Nc1nc2ccccc2[nH]1)/c1cccc2cccnc12	i
COc1ccccc1Nc1ccc(Nc2ccccc2OC)nn1	-171.1
Cc1nc(N2CCN(S(=O)(=O)c3ccccc3)CC2)c2cc(-c3ccccc3)sc2n1	-113
NC(=O)c1ccsc1NC(=O)c1ccc(S(=O)(=O)N2CCCC2)cc1	-103
CC(=O)c1ccc2c3c(cccc13)C(=O)N(CCc1ccccc1)C2=O	-138
O=C(Nc1nnc(-c2ccncc2)s1)Nc1ccccc1F	-102.5
Cc1ccc(-c2noc(C3CCN(S(C)(=O)=O)CC3)n2)o1	-66.6
Nc1nonc1-c1noc(CCCN2C(=O)c3ccccc3C2=O)n1	-107.8
Clc1c(CSc2nc3ccccc3o2)nc2ccccn12	-117.0
CCC(=O)c1ccc(-c2ccccc2)cc1	-89.3
COc1cccc(/C=N/Nc2ccc([N+](=O)[O-])cc2)c1O	-150
SMILES	aSyn 5UTR act
CCOC(=O)c1cccnc1SCC(=O)Nc1ccc(C)cc1	-64
CCCS(=O)(=O)c1nc(S(=O)(=O)c2ccc(C)cc2)c(N2CCN(C)CC2)s1	-69
Nc1c(C(=O)Nc2cccc(F)c2)nnn1-c1cccc(C(F)(F)F)c1	-155
C(=N\NC1=Nc2cccc3cccc1c23)/c1cccnc1	-258.4
COC(=O)Nc1nc2ccc(Br)cc2s1	-148
Cc1ccc(C(=O)Nc2ccc(OCc3ccccc3)cc2)s1	-107
CCc1cc(C(=O)Nc2ccc(OC)nc2)sc1C	-94.5
O=C(Nc1ccc2c(c1)OCO2)Nc1cnccn1	-98
Cc1ccc(C(=O)NCCCc2ccccc2)s1	-137
O=C(CSc1n[nH]c(-c2ccccc2)n1)Nc1ccc(N2CCOCC2)cc1	-68
CC(C)(C)c1ccc(C(=O)NC(=S)N2CCOCC2)cc1	-102
CC1CCc2nc(/C(C#N)=C/c3ccncc3)sc2C1 (stereo not drawn)	-113.6
N#CCc1ccc(NC(=O)Nc2cccc(Cl)c2)cc1	-143
Cc1ccc(S(=O)(=O)N/N=C2/CC(c3ccccc3)Oc3ccccc32)cc1[N+](=O)[O-] (stereo not drawn)	-106.4
CCOc1ccc(C(=O)N/N=C/c2ccccc2[N+](=O)[O-])cc1	-126
Cc1cc(C)c(NN=c2c(=O)c3ccccc3c2=O)c(C)c1	-125
CC(=O)N1CCOc2ccc(S(=O)(=O)N3CCCCC3)cc21	-250
N#C/C(=C\C=C\c1ccccc1[N+](=O)[O-])C(=O)NC1CCCCC1	-131.6
Cc1cccnc1N(C(=O)Nc1cccc(Cl)c1)C1=NCC(C)(C)S1	-66
COc1ccc(C(=O)NNC2=Nc3cccc4cccc2c34)cc1	i
FC(F)Sc1ccc(NC(=S)NCc2ccccc2)cc1	-70
CN(Cc1ccccc1)C(=O)C(C(=O)c1ccc(F)cc1)n1cc(Cl)ccc1=O (stereo not drawn)	-67
Cc1ccc(-c2csc(NC(=O)c3ccc(Br)cc3)c2C(=O)O)cc1	-91
Cn1cnnc1SCC(=O)Nc1ccc2nc(SCc3ccccc3Cl)sc2c1	-101.2
Oc1[nH]c2ccccc2c1N=Nc1nncc2ccccc12	-62
SMILES	aSyn 5UTR act
CCCN1CCC(Oc2cccc(C(=O)NCCc3ccccc3)c2)CC1	-72
CCc1ccc(Nc2nc(C)cc(C)n2)cc1	-179
CNC(=O)c1sc2nc(-c3ccc(OC)cc3)cn2c1C	-138
CC1CCN(C(=O)Cn2cnc3c(cnn3C(C)(C)C)c2=O)CC1	-85
O=C(NCCc1ccccc1)C(=O)c1c[nH]c2ccccc12	-200
O=c1c2ccccc2nnn1CSc1ccc2c(c1)OCCO2	-145
Clc1ccc(-c2nc3ccccn3c2CN2CCCCC2)cc1	-101
COc1ccc(C2=NN(CN3C(=O)C(=O)c4ccccc43)C(c3ccc(OC)cc3)C2)cc1 (stereo not drawn)	-181.9
O=C(NC1CCCCC1)c1cc(-c2ccc(F)cc2)on1	-155.8
Cc1ccc(SC(C)c2nc(-c3ccccc3)no2)cc1 (stereo not drawn)	-98
CC(C)OC(=O)/C(=C/c1ccc2c(c1)c1ccccc1n2C)NC(=O)c1ccccc1	-145.9
COc1ccc(OC)c(/C=N\Nc2nccs2)c1	-65
CCc1ccc2[nH]c(C(=O)Nc3ccc(C)c(F)c3)cc2c1	-109.1
COc1cccc(C(=O)/C=C/Nc2cc(C)ccc2O)c1	-261
OCC#CCSc1nnc(-c2ccc(Br)cc2)o1	-86.8
CCn1c(SCc2ccccc2Cl)nc2ccccc21	-97
CC(C)(C)c1cc(C(=O)N/N=C/c2ccccc2O)n(-c2ccccc2)n1	i
CCC/C(=N\NC(=O)c1csc(C)c1C)c1cccs1	-109
C/C(=N\NC(=O)c1c(C)nc2ccccn12)c1ccc(O)cc1O	i
O=C(c1cc2cc(F)ccc2[nH]1)N1CCc2ccccc21	-176.7
N#C/C(=C/c1ccc(N2CCCCC2)cc1)c1cccc(F)c1	-135
Cc1nc(C#N)c(N/N=C/c2cccc(Cl)c2)o1	-126.4
CCCC(=O)NC(c1cccs1)c1cc(Cl)c2cccnc2c1O (stereo not drawn)	i
CCCn1cc(NC(=O)c2cc(-c3ccccc3)on2)cn1	-134
COc1ccc(-c2csc(NC(=O)c3cccc(S(=O)(=O)N4CCN(C)CC4)c3)n2)cc1	-71
SMILES	aSyn 5UTR act
O=C1CCCCC/C1=N/Nc1ccc(OCc2ccccc2)cc1	-74.0
CCOC(=O)c1ccc2nc(NC(=O)c3cccs3)sc2c1	-105.1
CCOc1ccc(C(=S)NC2CCCCC2)cc1	-100.5
C=C(C)C1CC=C(C)/C(=N/NC(=O)c2ccoc2C)C1 (stereo not drawn)	-149.6
Cc1cc(C)c2nc(NC(=O)c3cc(C)on3)sc2c1	-89
COc1ccc(Cl)c2c1[nH]c1nc(SCc3ccccn3)nnc12	-106
CC(C)(C)C(=O)Nc1ccc(NC(=O)c2ccco2)nc1	i
O=C(/C=C/c1ccccc1)c1c[nH]c2ccccc12	-98.1
O=C(O)COc1ccc(/C=C/C(=O)c2ccc(C3CCCCC3)cc2)cc1	-114.6
N#C/C(=C\c1ccco1)c1nc2ccccc2s1	-309
COc1ccc(C2=NN(c3nc(-c4ccc(CNC(C)=O)cc4)cs3)C(c3ccco3)C2)cc1 (stereo not drawn)	-77.8
CC(=O)Oc1ccc(/C=C2/Oc3ccccc3C2=O)cc1	-74.8
O=C(O)c1ccc(N/N=C/C(Br)=C/c2ccccc2)cc1	-242.4
CS(=O)(=O)c1ccccc1C(=O)Nc1ccc(-c2nc3ccccc3[nH]2)cc1	-156
Nc1nn(-c2ccccc2)c(N)c1N=Nc1ccccc1F	-98
Cc1ccc(C(=O)N2C(CC(=O)Nc3ccc(Cl)cc3)C(=O)NC3CCCCC32)cc1 (stereo not drawn)	-72
COCCn1c(C)cc(C2=NNC(=Nc3ccccc3)SC2)c1C	-79
CCCOc1ccc(-c2nc(=S)[nH][nH]2)cc1	-76.8
c1ccc2c(c1)NC1(CCCCC1)n1c-2nc2ccccc21	-126
CCCn1cnc2cc(NCc3cccc(OC)c3)ccc21	-141
CC(C)c1ccc(C(=O)CSc2ncn[nH]2)cc1	-137
